Screening results (PubChem)
In the library only some 19% were active in any assay of this set; here they are far more common.
DT40 TDP1 CPT = DT40-hTDP1 cell growth loss with CPT; chicken DT40 Tdp1-/-;hTDP1 cells + 20 nM CPT, ATP luminescence, 48 h; Potency, µM (titrated, usually from 46.2 µM), for inactives: at the top dose activity change, negative = growth inhibition, usual class: inhibitors; 420,000 tested, 12% active; AID 686979; note: potency is the fitted concentration of half-maximal effect; nearly all actives have a fitted effect of over 55% in size
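Chicken DT40 Tdp1-/- cells stably complemented with human TDP1 were seeded at 400 cells/well in medium containing 20 nM camptothecin, exposed to pin-transferred compounds, and grown at 37 °C for at least 48 hr. Viability was read as ATP luminescence.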
ELG1 DNA repair = ELG1-dependent DNA repair inhibition | 330,000 tested, 2.3% active | HEK293T ELG1-luciferase reporter, luminescence, 16 h; DNA damage induced by 5-fluorouridine | Potency, µM (series often up to 46.1 µM), for inactives: at the highest dose activity change, negative = inhibition, hits mostly inhibitors; note: potency is the fitted concentration of half-maximal effect; nearly all actives have a fitted effect of over 55% in size
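Overnight (16 hr) co-exposure of 2,000 cells/well to 5-fluorouridine and compound at 37 °C preceded detection. Luciferase was quantified via ONE-Glo luminescence; loss of signal denotes inhibition.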
TDP1 cell noCPT = qHTS for Inhibitors of human tyrosyl-DNA phosphodiesterase 1 (TDP1): qHTS in cells in absence of CPT | DT40 Tdp1-/- hTDP1 cells, no CPT, ATP luminescence, 48 h | Potency, µM (series often up to 46.2 µM), for inactives: at the top dose activity change, negative = growth inhibition, usual class: inhibitors | 420,000 tested, 15% active; note: potency is the fitted concentration of half-maximal effect; nearly all actives have a fitted effect of over 55% in size
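Chicken DT40 Tdp1-/- cells stably complemented with human TDP1 were seeded at 400 cells/well with DMSO in place of 20 nM camptothecin. After compound pinning, cells grew at least 48 hr at 37 °C; viability read by CellTiter-Glo luminescence.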
Giardia killer = Giardia lamblia killing; Giardia lamblia trophozoite viability; activity change, % at 7.66 µM, hits read low; 340,000 tested, 0.15% active; AID 540267; in the data active = activity change below about -80%; inconclusive = between about -30% and that limit;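 note: parasites exposed to compound for two days anaerobically before the ATP read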
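Killing of trophozoites was scored by loss of ATP luminescence after a 48 hrs anaerobic exposure to compounds at 37 deg C, using 100 cells per well.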
IL1B secr inh = inhibitors of inflammasome signaling (IL-1 beta secretion); THP-1 LPS/ATP IL-1B secretion, AlphaLISA, 16 h; stronger effect = lower value; activity change, % at 57.5 µM; 360,000 tested, 4.7% active; AID 743279; in the data active = activity change below about -50%; inconclusive = mostly about -30% to -49%
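THP-1 cells pretreated 1 hr with compounds (up to 57.5 uM final), then stimulated with LPS (250 ng/mL final) plus ATP (1.25 mM final); secreted IL-1B measured by AlphaLISA after 16 hr, decreased signal indicating inhibition.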
TDP1 inh = TDP1 (human) enzyme inhibition | Q9NUW8 | recombinant TDP1, AlphaScreen DNA substrate cleavage | Potency, µM (highest dose often 130 µM), for inactives: top-dose activity change, negative = inhibition, usual class: inhibitors | 350,000 tested, 0.28% active; note: potency is the fitted concentration of half-maximal effect; nearly all actives have a fitted effect of over 40% in size
Target sequence (Q9NUW8 whole entry, looked up): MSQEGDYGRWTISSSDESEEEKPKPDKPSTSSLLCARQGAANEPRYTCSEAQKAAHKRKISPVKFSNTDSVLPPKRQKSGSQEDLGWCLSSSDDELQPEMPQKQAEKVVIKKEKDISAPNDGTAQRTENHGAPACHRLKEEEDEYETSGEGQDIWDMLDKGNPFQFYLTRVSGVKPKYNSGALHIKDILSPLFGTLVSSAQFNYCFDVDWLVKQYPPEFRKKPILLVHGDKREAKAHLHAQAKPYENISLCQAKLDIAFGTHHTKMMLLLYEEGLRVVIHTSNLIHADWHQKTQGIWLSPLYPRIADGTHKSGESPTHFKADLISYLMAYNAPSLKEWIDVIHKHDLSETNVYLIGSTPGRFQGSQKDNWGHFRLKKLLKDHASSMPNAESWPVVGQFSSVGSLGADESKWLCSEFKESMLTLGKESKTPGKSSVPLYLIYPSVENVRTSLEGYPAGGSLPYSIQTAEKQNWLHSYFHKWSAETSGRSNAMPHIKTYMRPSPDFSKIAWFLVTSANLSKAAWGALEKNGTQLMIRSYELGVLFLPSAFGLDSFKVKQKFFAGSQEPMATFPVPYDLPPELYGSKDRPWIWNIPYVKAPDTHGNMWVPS
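Signal: AlphaScreen proximity between streptavidin donor and anti-FITC acceptor beads on intact substrate. Reaction: Tdp1 1 nM, substrate 15 nM final, 5 min RT after 15 min compound preincubation.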
An asterisk follows results filed as active; ? = inconclusive; nt = not tested or not shown; [ ] = another dose, or the depositor's remark. Unless noted, calls come from the whole dose curve; as a rule, active = well fitted curve in the direction sought with a large enough effect; inconclusive = small, poorly fitted or top-dose-only effect, or another doubt; inactive = no such curve, though single readings can be large; an effect the other way counts as inactive or inconclusive. % is set by controls: 0 for no effect and ±100 for the full control effect.

SMILES	DT40 TDP1 CPT	ELG1 DNA repair	TDP1 cell noCPT	Giardia killer	IL1B secr inh	TDP1 inh
CCc1nnc(NC(=O)CN2CCN(c3ccccc3F)CC2)s1	-8.2%	-1.7%	3.5%	-9.4	28.5	0.0%
NC(=S)N/N=C/c1cccnc1	13.3%	nt	-2.9%	nt	nt	3.2%
OCCOCCN1CCN(C(=S)Nc2ccccc2)CC1	3.2%	0.2%	1.8%	10.2	3.8	5.1%
CCOC(=O)[C@]12CCC=C1N(Cc1ccc(Cl)cc1Cl)C(=O)[C@H](CC(=O)N1CCCCC1)C2	?	nt	?	nt	12.7	nt
COC(=O)c1cc(CN2CCN(c3ccccc3C)CC2)ccc1O	?	23.1µM*	?	-7.2	1.4	-10.1%
Cn1c(Cn2c(=O)sc3ccccc32)nnc1SCC(=O)NC1CCCC1	16.4µM*	4.5%	-8.7%	0.6	-14.8	0.0%
CCn1c(C(=O)N2CCC(C(=O)NCc3ccc4c(c3)OCO4)CC2)cc2sccc21	23.1µM*	7.31µM*	14.6µM*	-1.9	-0.3	5.3%
O=C(c1ccc(Cl)nc1)N1CCN(S(=O)(=O)c2ccccc2)CC1	-10.6%	-9.1%	10.1%	-13.7	-12.2	-0.6%
N#Cc1ccsc1NC(=O)CN1CCN(S(=O)(=O)c2ccc3ccccc3c2)CC1	?	4.2%	16.4µM*	-5.2	19.1	4.5%
CCCCN(C(=O)CSc1nnc(Nc2ccc(C)c(C)c2)s1)c1c(N)n(Cc2ccccc2)c(=O)[nH]c1=O	18.4µM*	10.6%	?	-21.3	-77.0*	2.3%
CC[n+]1c(/C=C/c2ccc(N(C)C)cc2)ccc2ccccc21	0.164µM*	11.7%	0.146µM*	2.4	-98.9*	2.6%
CN(CC1CCOCC1)C(=O)CC1C(=O)NCCN1Cc1ccccc1F (stereo not drawn)	3.9%	0.0%	-1.4%	-16.6	0.0	2.8%
NC(=O)c1ccc2nc(-c3ccccc3)c(-c3ccccc3)nc2c1	-15.2%	-9.6%	-27.0%	-10.1	3.2	nt
O=C(NCC1CCCO1)c1cnn2c1NC(c1ccccc1)CC2C(F)(F)F (stereo not drawn)	-9.5%	-13.7%	-13.5%	-13.7	-6.4	0.0%
Oc1ccc(Br)cc1C1C=C(c2ccc3c(c2)OCO3)NC(c2ccc(F)c(Br)c2)N1 (stereo not drawn)	nt	nt	nt	-13.9	nt	0.6%
COc1cc2ccccc2cc1C(=O)Nc1cc(-c2nc3ccccc3o2)ccc1C	2.1%	nt	0.3%	nt	nt	-3.1%[12.3 µM]
Cc1ccccc1Cn1nnc2c(=O)[nH]c(C3CCCN(C(=O)c4ccc(F)cc4)C3)nc21 (stereo not drawn)	-1.2%	nt	5.3%	nt	nt	5.1%
CCOc1ccc(-c2nnc(SCC(=O)N(CC)c3cccc(C)c3)o2)cc1	20.6µM*	nt	10.3µM*	nt	nt	8.6%
Cn1cnc(S(=O)(=O)N2CCCCC2c2cc(C(=O)NCc3ccc(Cl)c(Cl)c3)no2)c1 (stereo not drawn)	?	nt	6.51µM*	nt	-11.7	nt
CCCCCCCC/C=C\CCCCCCCCOC[C@H](COP(=O)([O-])OCC[N+](C)(C)C)OC(C)=O	6.5%[4.12 µM]	nt	1.9%[4.12 µM]	nt	nt	3.7%
COc1cc(C(C(=O)NC(C)(C)C)N(Cc2ccccc2)C(=O)c2cnccn2)cc(OC)c1OC (stereo not drawn)	-0.2%	-9.2%	-5.3%	-0.7	0.2	5.1%
COc1ccc(NC(=O)CCC(=O)c2ccc(F)cc2)cc1	23.5%	nt	?	-4.1	15.8	nt
COc1ccc2c(ccn2S(=O)(=O)c2ccccc2)c1	-15.2%	12.9%	?	-9.6	-0.4	nt
CCc1cc(C(=O)NCC(c2cccs2)N2CCOCC2)sc1C (stereo not drawn)	?	7.1%	23.1µM*	9.6	12.2	-0.2%[0.505 µM]
CNC(=O)CSc1nc(-c2ccccc2)c(-c2ccccc2)o1	-27.1%	5.6%	?	2.2	1.9	0.0%
COC(=O)N1C(=O)[C@](c2ccc(OC)cc2)(C(C)C)N1C(=O)OC	20.6µM*	18.5%	16.4µM*	-9.9	-91.8*	nt
